Test results taken from PubChem BioAssay.

Molecular target: Neurogenic locus notch homolog protein 3 (Homo sapiens) (UniProt Q9UM47)
Experiment: NOTCH3 binders on small-molecule microarray, primary screen, biochemical, 635/667 nm fluorescence (AID 1096)
Conditions: NOTCH3 binding, 635 nm fluorescence, higher = more signal

Sequence of Neurogenic locus notch homolog protein 3 (Homo sapiens) (Q9UM47 whole entry, looked up): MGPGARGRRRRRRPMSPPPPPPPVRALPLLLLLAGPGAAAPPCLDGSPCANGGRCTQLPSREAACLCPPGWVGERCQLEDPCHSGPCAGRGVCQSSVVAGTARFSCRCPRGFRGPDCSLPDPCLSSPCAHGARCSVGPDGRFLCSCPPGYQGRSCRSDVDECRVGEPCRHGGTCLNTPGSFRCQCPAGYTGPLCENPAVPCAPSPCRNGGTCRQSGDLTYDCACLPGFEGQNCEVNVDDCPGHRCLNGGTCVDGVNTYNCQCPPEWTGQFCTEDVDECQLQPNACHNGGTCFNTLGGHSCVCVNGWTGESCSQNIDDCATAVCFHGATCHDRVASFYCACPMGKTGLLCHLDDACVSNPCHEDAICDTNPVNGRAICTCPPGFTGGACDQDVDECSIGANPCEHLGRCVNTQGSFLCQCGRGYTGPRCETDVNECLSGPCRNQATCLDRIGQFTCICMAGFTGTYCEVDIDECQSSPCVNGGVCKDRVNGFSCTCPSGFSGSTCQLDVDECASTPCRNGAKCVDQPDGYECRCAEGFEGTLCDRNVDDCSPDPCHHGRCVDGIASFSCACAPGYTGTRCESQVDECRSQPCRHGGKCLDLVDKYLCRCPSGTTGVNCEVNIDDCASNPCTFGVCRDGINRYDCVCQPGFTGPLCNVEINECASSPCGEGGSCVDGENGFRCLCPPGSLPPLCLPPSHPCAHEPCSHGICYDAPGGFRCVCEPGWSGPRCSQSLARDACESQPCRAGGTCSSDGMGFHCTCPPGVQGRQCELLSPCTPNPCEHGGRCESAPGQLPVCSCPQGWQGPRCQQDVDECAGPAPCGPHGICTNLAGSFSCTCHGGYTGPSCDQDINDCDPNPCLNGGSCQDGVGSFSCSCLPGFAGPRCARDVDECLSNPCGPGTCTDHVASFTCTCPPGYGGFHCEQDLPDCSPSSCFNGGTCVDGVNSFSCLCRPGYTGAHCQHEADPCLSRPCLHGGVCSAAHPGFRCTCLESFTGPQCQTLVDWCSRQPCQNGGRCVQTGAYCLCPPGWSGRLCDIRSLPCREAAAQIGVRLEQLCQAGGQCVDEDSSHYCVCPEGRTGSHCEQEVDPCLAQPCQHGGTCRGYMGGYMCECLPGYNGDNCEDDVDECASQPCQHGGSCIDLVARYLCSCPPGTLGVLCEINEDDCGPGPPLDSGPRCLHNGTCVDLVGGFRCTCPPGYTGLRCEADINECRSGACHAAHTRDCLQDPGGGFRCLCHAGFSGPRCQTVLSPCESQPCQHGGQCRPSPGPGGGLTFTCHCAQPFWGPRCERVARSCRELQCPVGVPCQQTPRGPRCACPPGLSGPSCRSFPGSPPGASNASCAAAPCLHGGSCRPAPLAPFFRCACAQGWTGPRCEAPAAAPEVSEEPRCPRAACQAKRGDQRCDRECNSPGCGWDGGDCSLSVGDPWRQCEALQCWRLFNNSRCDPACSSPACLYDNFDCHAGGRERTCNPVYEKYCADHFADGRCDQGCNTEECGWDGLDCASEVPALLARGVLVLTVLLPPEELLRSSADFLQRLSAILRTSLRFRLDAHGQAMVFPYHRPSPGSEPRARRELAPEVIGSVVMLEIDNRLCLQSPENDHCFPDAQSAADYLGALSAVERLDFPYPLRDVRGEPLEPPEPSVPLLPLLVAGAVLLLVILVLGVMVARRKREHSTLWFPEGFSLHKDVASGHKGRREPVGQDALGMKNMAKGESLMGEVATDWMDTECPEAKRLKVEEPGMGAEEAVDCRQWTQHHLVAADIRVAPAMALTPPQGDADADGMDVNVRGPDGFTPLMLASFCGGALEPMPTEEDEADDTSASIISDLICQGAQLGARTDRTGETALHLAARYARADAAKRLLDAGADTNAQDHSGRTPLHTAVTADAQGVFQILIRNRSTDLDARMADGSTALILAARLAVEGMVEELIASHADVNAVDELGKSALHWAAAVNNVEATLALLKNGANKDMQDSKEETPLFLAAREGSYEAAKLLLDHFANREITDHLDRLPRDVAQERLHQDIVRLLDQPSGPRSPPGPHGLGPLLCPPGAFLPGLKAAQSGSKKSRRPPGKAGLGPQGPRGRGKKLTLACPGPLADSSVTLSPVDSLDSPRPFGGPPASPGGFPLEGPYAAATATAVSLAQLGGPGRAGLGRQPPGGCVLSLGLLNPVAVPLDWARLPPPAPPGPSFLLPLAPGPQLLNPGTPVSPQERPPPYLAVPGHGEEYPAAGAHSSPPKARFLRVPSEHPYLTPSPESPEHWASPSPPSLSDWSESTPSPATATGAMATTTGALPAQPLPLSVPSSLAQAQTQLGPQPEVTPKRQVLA

Compound | composite z-score
O=C1c2ccccc2[C@](Cc2ccccc2I)(C(=O)NCC(F)(F)F)[C@H](c2ccc(CO)cc2)N1Cc1ccccc1Cl | 0.958
CCCC=C(CCC)[C@@H](NC(=O)c1cccs1)c1ccc(C(F)(F)F)cc1 | 1.09
CCCCN1CC=CC23O[C@@H]4C=CCCOC(=O)C4[C@H]2C(=O)N(CCCCCCO)[C@@H]3C1=O (stereo not given in full) | 0.294
CCCCCN1CC=CC23O[C@@H]4C=CCCOC(=O)C4[C@H]2C(=O)N(CCCCCO)[C@@H]3C1=O (stereo not given in full) | -0.147
O=C(NC1CC1)[C@@H]1c2ccccc2C(=O)N(Cc2ccccc2Cl)[C@H]1c1ccc(CO)cc1 | 1.11
COCCOC(=O)N1C(=O)[C@@]2(c3cc(C#CCC(C(=O)OC)C(=O)OC)ccc31)[C@H](C(=O)N1CCN(c3ncccn3)CC1)[C@H]1C(=O)O[C@H](c3ccccc3)[C@H](c3ccccc3)N1[C@@H]2c1ccccc1OCCO | 1.06
CCCC[C@H]1OB(O)C[C@H]2C1=C(COC)Cn1c(=O)n(-c3ccccc3)c(=O)n12 | 0.121
Oc1ccc2cc[n+](Cc3sc4ccccc4c3Cl)cc2c1 | 0.207
C=C[C@H](OC)[C@@H](OC(=O)Nc1ccc(OC)cc1)c1ccc(O)c(F)c1 | -0.363
O=C1C2C=CC(C(O)c3cc(C(F)(F)F)cc(C(F)(F)F)c3)N(n3cnnc3)C2C(=O)N1Cc1ccccc1 (stereo not given) | 0.679
CCC(CC)C(O)C1C=CC2C(=O)NC(=O)C2N1Nc1ccc(Cl)cc1Cl (stereo not given) | 1.01
COc1cc(C(O)C2C=CC3C(=O)NC(=O)C3N2Nc2ccccn2)cc(OC)c1OC (stereo not given) | 0.158
CC(C)C(CO)N1C(=O)[C@@H]2C3C(=O)OCCC/C=C\[C@H]3OC23C=CCN(CCN2CCOCC2)C(=O)[C@@H]13 (stereo not given in full) | 0.0008
C=CCN1C(=O)[C@@]2(CC=C)N=C(c3ccc(OCCCO)cc3)O[C@H]2c2ccccc21 | 0.874
COC(=O)[C@@]1(Cc2ccccc2)N=C(c2ccc(OCCCO)cc2)O[C@H]1c1ccccc1 | 0.107
C=C(COC)/C(=C/C[C@@H](OC(=O)c1ccncc1)c1ccc(CO)o1)c1cc(C(=O)OC)ccc1OC | 1.07
CN(C)CCCC[C@@H]1NC(=O)[C@H]2C[C@@H](C(=O)NCCCCCCN)[C@@H](c3ccc(O)cc3)N2C1=O | 1.15
CO[C@H]1O[C@H](CO)[C@@H](OC(=O)Nc2ccc(Oc3ccccc3)cc2)[C@H](OC(=O)Nc2ccc3c(c2)OCO3)[C@H]1OC(=O)Nc1ccc2c(c1)OCO2 | 1.02

Compound | composite z-score
Cc1ccc(S[C@]2(C(=O)NC3CC3)CC(=O)N(Cc3ccccc3)[C@@H]2c2ccc(CO)cc2I)cc1 | -0.738
CCCC#C[Si](O[C@H](CC)c1cn(Cc2cccc(Cl)c2)nn1)(C(C)C)C(C)C | 1.13
COCC(=C=CC[C@@H](O)c1cccc(OCCO)c1)C[C@@H](O)c1ccccn1 | 0.599
CC(C)C[C@@H]1NC(=O)[C@H](C(C)C)NC(=O)[C@@]23C(=O)N[C@@H](Cc4ccccc4)C2[C@H](C)[C@@]2(C)O[C@H]2C3/C=C/CC/C=C/CNC1=O (stereo not given in full) | 1.03
[N-]=[N+]=Nc1ccccc1[C@@H]1OC(c2ccc(OCCCO)cc2)=N[C@]1(Cc1ccccc1)C(=O)N1CCOCC1 | 1.1
COc1ccc([Si](C)(C)[C@H]2[C@H](CCO)O[C@@]3(C(=O)N(Cc4ccc(N(C=O)c5ccccc5)cc4)c4ccccc43)[C@@H]2C)cc1 | 0.033
CC(C)=CCCC(C)=CC(O)C1C=CC2C(=O)N(C)C(=O)C2N1Nc1ccccc1 (stereo not given) | 1.03
COc1cc(NN2C(C(O)c3ccco3)C=CC3C(=O)N(c4ccccc4)C(=O)C32)cc(OC)c1OC (stereo not given) | 0.703
C=CC[C@@]1(C(=O)NCCN2CCOCC2)N=C(c2ccc(OCCCO)cc2)O[C@@H]1c1ccccc1N=[N+]=[N-] | -0.483
COC(=O)[C@@]1(Cc2ccccc2)[C@H]2c3cc(C(=O)N4CCCC4)n(Cc4ccc(S(C)(=O)=O)cc4)c3C[C@H]2CN1C(=O)c1ccccc1 | 1.01
C=CCNC(=O)[C@@H]1[C@H]2C(=O)O[C@H](c3ccccc3)[C@H](c3ccccc3)N2[C@H](c2ccc(O)cc2)[C@@]12C(=O)N(C(=O)OCCOC)c1ccc(C#CCNC(N)=O)cc12 | 1.1
CCOC(=O)C1=CC[C@@H](c2ccccc2)N(S(=O)(=O)c2ccc(C)cc2)[C@H]1c1ccccc1C | 0.913
C=CCNC(=O)[C@@H]1[C@H]2C(=O)O[C@H](c3ccccc3)[C@H](c3ccccc3)N2[C@H](c2ccc(O)cc2)[C@@]12C(=O)Nc1ccc(C#CCNC(N)=O)cc12 | 0.0332
O=C(NCCN1CCOCC1)[C@@H]1c2ccccc2C(=O)N(C2CCCCC2)[C@H]1c1ccc(CO)cc1 | -0.565
CCCCCCc1nc(-c2cc(C)c(OC)c(C)c2)cc2c1[Si](C(C)C)(C(C)C)OC2 | -0.129
C=CCNC(=O)[C@H]1[C@@H]2C(=O)O[C@@H](c3ccccc3)[C@@H](c3ccccc3)N2[C@@H](c2ccccc2OCCO)[C@]12C(=O)Nc1ccc(C#CCC(C(=O)OC)C(=O)OC)cc12 | 1.05
CC(=O)n1cc(C(O)C2C=CC3C(=O)N(c4ccccc4)C(=O)C3N2Nc2ccc([N+](=O)[O-])cc2)c2ccccc21 (stereo not given) | 1.06
